Source: PubChem BioAssay (Tox21)
Records with an inconclusive call do not appear. Calls of active or inactive are those of the source. Unless noted, calls follow the shape of the dose curve; as a rule, active = well fitted curve in the direction sought with a large enough effect in the repeat runs; inconclusive = weak or mixed curves; inactive = no such curve, though single readings can be large; an effect the other way counts as inactive or inconclusive.

Key:
[1] = qHTS assay to test for compound auto fluorescence at 535 nm (green) in HEK293 cells (AID 720680)
[2] = qHTS assay to test for compound auto fluorescence at 460 nm (blue) in HEK293 cell free culture (AID 720681)
Summary of the method: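 Test compounds were pinned into cell-free culture medium (DMEM with 10% FBS) and fluorescence was read directly at Ex/Em 405/460 nm. Signals were expressed as fluorescence equivalents of triamterene, with DMSO vehicle as control.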

[3] = qHTS assay to test for compound auto fluorescence at 535 nm (green) in HEK293 cell free culture (AID 720682)
Summary of the method: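 Green-channel intensity (Ex/Em 485/535 nm) was recorded from compound-treated wells containing only DMEM with 10% FBS. Fluorescein provided the equivalency standard.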

[4] = qHTS assay to test for compound auto fluorescence at 590 nm (red) in HEK293 cell free culture (AID 720683)
Summary of the method: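 Tox21 10K library compounds were pinned into cell-free DMEM with 10% FBS and fluorescence was read at excitation 540 nm. Activity is expressed as Rose Bengal sodium equivalency.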

[5] = qHTS assay to test for compound auto fluorescence at 590 nm (red) in HepG2 cell free culture (AID 720684)
Summary of the method: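 Measured in medium alone (MEM containing 10% FBS) following pintool addition of compound; emission at 590 nm with 540 nm excitation, referenced to Rose Bengal sodium.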

[6] = qHTS assay to test for compound auto fluorescence at 460 nm (blue) in HepG2 cell free culture (AID 720685)
Summary of the method: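 Compound (23 nL) or DMSO pinned into cell-free MEM with 10% FBS; blue fluorescence read at 405/460 nm excitation/emission, expressed as auto-fluorescence equivalency to triamterene.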

[7] = qHTS assay to test for compound auto fluorescence at 535 nm (green) in HepG2 cell free culture (AID 720686)
[8] = target: Glucocorticoid receptor (Homo sapiens) (UniProt P04150); assay: qHTS assay to identify small molecule agonists of the glucocorticoid receptor (GR) signaling pathway (AID 720691; active = well fitted activation curve with a large enough effect in the signal ratio in the repeat runs, not every such curve was filed as active; the % refers to the signal ratio)
Glucocorticoid receptor (Homo sapiens), sequence (P04150 whole entry, looked up): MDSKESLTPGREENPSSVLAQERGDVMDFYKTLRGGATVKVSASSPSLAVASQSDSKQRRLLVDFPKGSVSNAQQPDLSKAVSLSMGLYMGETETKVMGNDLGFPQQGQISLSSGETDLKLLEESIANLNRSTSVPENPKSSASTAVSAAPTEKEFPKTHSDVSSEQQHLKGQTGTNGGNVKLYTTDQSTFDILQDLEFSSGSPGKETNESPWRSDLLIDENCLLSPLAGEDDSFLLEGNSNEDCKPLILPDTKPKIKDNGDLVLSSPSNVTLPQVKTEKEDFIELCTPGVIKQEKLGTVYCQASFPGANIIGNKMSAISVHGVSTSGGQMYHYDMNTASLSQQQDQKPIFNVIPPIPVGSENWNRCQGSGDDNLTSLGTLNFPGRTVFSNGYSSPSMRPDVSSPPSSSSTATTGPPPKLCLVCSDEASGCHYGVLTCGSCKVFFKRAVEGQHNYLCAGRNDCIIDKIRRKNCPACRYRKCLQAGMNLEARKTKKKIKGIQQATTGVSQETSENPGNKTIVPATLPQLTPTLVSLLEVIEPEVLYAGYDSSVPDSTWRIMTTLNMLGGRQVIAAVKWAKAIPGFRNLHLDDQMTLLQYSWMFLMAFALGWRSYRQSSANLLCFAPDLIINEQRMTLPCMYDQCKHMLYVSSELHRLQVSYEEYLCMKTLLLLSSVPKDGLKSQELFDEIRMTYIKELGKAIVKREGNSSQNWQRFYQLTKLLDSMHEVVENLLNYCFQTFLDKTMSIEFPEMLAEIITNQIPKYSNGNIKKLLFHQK
Summary of the method: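 GR-bla HeLa cells (beta-lactamase reporter under glucocorticoid response element) were plated 4 h at 37 C/5% CO2, given compounds in DMSO, and incubated 18 h at 37 C. LiveBLAzer B/G FRET substrate was added for 2 h at room temperature, then fluorescence intensity read.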

[9] = qHTS assay to identify small molecule antagonists of the glucocorticoid receptor (GR) signaling pathway - cell viability counter screen (AID 720693); also: nearly all actives have a fitted effect of over 55% in size
[10] = qHTS assay for identifying genotoxic compounds that show differential cytotoxicity against isogenic chicken DT40 cell lines with known DNA damage response pathways - wild type cell line (AID 743012); also: nearly all actives have a fitted effect of over 60% in size; also: potency is read from the fitted curve at half-maximal effect
Summary of the method: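 Parental DNA repair-proficient DT40 cells, 300 per well, were pre-incubated ~0.5 h at 37 C/5% CO2, pin-dosed with compounds in DMSO, then incubated 40 h. Viability was read as CellTiter-Glo luminescence after 30 min at room temperature.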

[11] = qHTS assay for identifying genotoxic compounds that show differential cytotoxicity against isogenic chicken DT40 cell lines with known DNA damage response pathways - Rev3 mutant cell line (AID 743014); also: nearly all actives have a fitted effect of over 55% in size; also: potency is read from the fitted curve at half-maximal effect
[12] = qHTS assay to identify small molecule antagonists of the androgen receptor (AR) signaling pathway - cell viability counter screen (AID 743033; also: nearly all actives have a fitted effect of over 45% in size; also: potency is read from the fitted curve at half-maximal effect)
[13] = target: Androgen receptor (Homo sapiens) (UniProt P10275); assay: qHTS assay to identify small molecule antagonists of the androgen receptor (AR) signaling pathway (AID 743035; active = well fitted inhibition curve with a large enough effect in the signal ratio in the repeat runs, not every such curve was filed as active; the % refers to the signal ratio)
Androgen receptor (Homo sapiens), sequence (P10275 whole entry, looked up): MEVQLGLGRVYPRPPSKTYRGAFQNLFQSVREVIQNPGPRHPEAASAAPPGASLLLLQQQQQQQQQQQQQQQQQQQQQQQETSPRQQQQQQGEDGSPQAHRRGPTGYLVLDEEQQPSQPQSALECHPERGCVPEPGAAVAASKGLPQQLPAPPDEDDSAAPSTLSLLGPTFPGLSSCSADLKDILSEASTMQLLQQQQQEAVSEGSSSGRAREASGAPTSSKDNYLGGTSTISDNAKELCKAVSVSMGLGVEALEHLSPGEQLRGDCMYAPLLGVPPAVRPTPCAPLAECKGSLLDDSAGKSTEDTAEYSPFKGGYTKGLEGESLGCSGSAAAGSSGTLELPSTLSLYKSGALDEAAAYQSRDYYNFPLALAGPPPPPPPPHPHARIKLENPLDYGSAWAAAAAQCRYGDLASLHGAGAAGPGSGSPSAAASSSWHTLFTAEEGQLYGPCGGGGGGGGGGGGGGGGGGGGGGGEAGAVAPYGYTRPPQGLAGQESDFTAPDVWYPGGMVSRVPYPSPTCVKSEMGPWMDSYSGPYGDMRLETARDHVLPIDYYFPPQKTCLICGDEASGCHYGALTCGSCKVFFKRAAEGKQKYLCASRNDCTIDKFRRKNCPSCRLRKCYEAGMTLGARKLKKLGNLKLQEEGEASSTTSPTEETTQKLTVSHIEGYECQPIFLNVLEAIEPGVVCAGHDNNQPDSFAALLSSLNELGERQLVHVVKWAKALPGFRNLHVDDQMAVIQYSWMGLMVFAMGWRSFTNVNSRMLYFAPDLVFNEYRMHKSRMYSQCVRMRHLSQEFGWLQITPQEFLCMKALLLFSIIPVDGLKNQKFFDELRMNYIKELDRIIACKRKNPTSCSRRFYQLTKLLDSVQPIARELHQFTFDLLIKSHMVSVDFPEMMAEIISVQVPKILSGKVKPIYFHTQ
Summary of the method: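 HEK293 cells stably carrying a UAS-driven beta-lactamase reporter (AR-UAS-bla GripTite) were plated for 4 h at 37C, then given compound and the agonist R1881 and incubated 16 h. Reporter activity was read by LiveBLAzer B/G FRET fluorescence after 2 h at room temperature.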

[14] = target: Androgen receptor (Homo sapiens) (UniProt P10275); assay: qHTS assay to identify small molecule agonists of the androgen receptor (AR) signaling pathway (AID 743036; active = well fitted activation curve with a large enough effect in the signal ratio in the repeat runs, with a control signal flat, not every such curve was filed as active; the % refers to the signal ratio)
Summary of the method: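 Cell-based FRET reporter assay: HEK293 line with a UAS-beta-lactamase construct, compounds added in DMSO, 16 h exposure at 37C, then 2 h substrate step at room temperature and fluorescence intensity read.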

[15] = target: Androgen receptor (Homo sapiens) (UniProt P10275); assay: qHTS assay to identify small molecule agonists of the androgen receptor (AR) signaling pathway using the MDA cell line (AID 743040; also: nearly all actives have a fitted effect of over 20% in size)
Summary of the method: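 Luminescence from ONE-Glo, read after 30 min at room temperature, reflects MMTV-driven luciferase in MDA-kb2 cells (AR- and GR-responsive). Treatment lasted 16 h at 37C, 0% CO2.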

[16] = qHTS assay to identify small molecule antagonists of the androgen receptor (AR) signaling pathway using the MDA cell line - cell viability counter screen (AID 743041; also: nearly all actives have a fitted effect of over 45% in size)
Summary of the method: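 Viability counter screen run alongside the AR antagonist reporter: cells seeded 5 h before compound, R1881 added, 16 h incubation at 37C without CO2, fluorescent CellTiter-Fluor signal quantified.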

[17] = target: Androgen receptor (Homo sapiens) (UniProt P10275); assay: qHTS assay to identify small molecule antagonists of the androgen receptor (AR) signaling pathway using the MDA cell line (AID 743042; also: nearly all actives have a fitted effect of over 55% in size; also: potency is read from the fitted curve at half-maximal effect)
Summary of the method: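 MDA-kb2 cells (human breast carcinoma, stably carrying an MMTV-luciferase reporter responsive to AR and GR) were plated at 3,000 cells/well and preincubated 5 hr at 37C, then given compound plus R1881 agonist for 16 h. ONE-Glo luminescence was read.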

[18] = target: Glucocorticoid receptor (Homo sapiens) (UniProt P04150); assay: qHTS assay to identify small molecule antagonists of the glucocorticoid receptor (GR) signaling pathway (AID 720692; active = well fitted inhibition curve with a large enough effect in the signal ratio in the repeat runs, not every such curve was filed as active; the % refers to the signal ratio; also: potency is read from the fitted curve at half-maximal effect)
Summary of the method: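 GR-bla HeLa cells (beta-lactamase reporter under glucocorticoid response element) were pre-plated 4 h at 37 C, treated with compounds plus 5 nM dexamethasone (final) for 18 h, then read by LiveBLAzer B/G FRET fluorescence after 2 h.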

[19] = qHTS assay for identifying genotoxic compounds that show differential cytotoxicity against isogenic chicken DT40 cell lines with known DNA damage response pathways - Rad54/Ku70 mutant cell line (AID 743015); also: nearly all actives have a fitted effect of over 60% in size; also: potency is read from the fitted curve at half-maximal effect
[20] = qHTS assay to test for compound auto fluorescence at 460 nm (blue) in HepG2 cells (AID 720687)
Summary of the method: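 Cells (2,000/well in MEM with 10% FBS) attached overnight at 37 C, then were exposed to compound or DMSO for 1 hr at 37 C, 5% CO2. Fluorescence read at Ex/Em 405/460 nm, expressed as triamterene-equivalent signal.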
% is scaled to controls: 0 for no effect and ±100 for the full control effect.

O=C(/C=C/c1ccccc1)OCCc1ccccc1
inactive: outcome [1] | Potency [2] | outcome [3] | outcome [4] | outcome [5] | Potency [6] | outcome [7] | Potency [8] | Potency [9] | Potency [10] | Potency [11] | Potency [12] | Potency [13] | outcome [14] | outcome [15] | Potency [16] | Potency [17]

CCCCCCCCC(CCCCCC)C(=O)O (configuration not stated)
active: Potency [18] 38.9 µM
inactive: outcome [1] | Potency [2] | outcome [3] | outcome [4] | outcome [5] | Potency [6] | outcome [7] | Potency [10] | Potency [19] | Potency [12]

C(=C\c1ccccc1)/c1ccccc1
inactive: outcome [1] | Potency [2] | outcome [3] | outcome [4] | outcome [5] | outcome [7] | Potency [20] | Potency [9] | Potency [11] | Potency [19] | Potency [12] | Potency [16]

N#[N+]c1ccc2c(S(=O)(=O)[O-])cccc2c1O
inactive: outcome [1] | Potency [2] | outcome [3] | outcome [4] | outcome [5] | Potency [6] | outcome [7] | Potency [9] | Potency [11] | Potency [19] | Potency [12] | Potency [16]

CN1C[C@H](C(=O)N[C@]2(C)O[C@@]3(O)[C@@H]4CCCN4C(=O)[C@H](Cc4ccccc4)N3C2=O)C[C@@H]2c3cccc4[nH]cc(c34)C[C@H]21
active: Potency [10] 23.7 µM | Potency [11] 29.8 µM | Potency [19] 16.8 µM
inactive: outcome [1] | Potency [2] | outcome [3] | outcome [4] | outcome [5] | outcome [7] | Potency [8] | Potency [18] | Potency [9] | Potency [12] | Potency [16]

CN1CCCC(CC2c3ccccc3Sc3ccccc32)C1 (configuration not stated)
active: Potency [10] 5.07 µM | Potency [11] 7.17 µM | Potency [19] 8.04 µM
inactive: fluorescence, % of fluorescein [1] 0.0892% [at 18.6 µM] | fluorescence, % of fluorescent control [2] -0.0216% [at 18.6 µM] | activity change [3] 0.123% [at 18.6 µM] | fluorescence, % of fluorescent control [4] 0.0507% [at 18.6 µM] | fluorescence, % of Rose Bengal [5] -0.0495% [at 18.6 µM] | fluorescence, % of fluorescent control [6] 0.14% [at 18.6 µM] | fluorescence, % of fluorescein control [7] -0.006% [at 18.6 µM] | Potency [8] | Potency [9] | Potency [16]

CCCCN1CCCC1C(=O)Nc1c(C)cc(C)cc1C (configuration not stated)
active: Potency [10] 16.8 µM | Potency [11] 23.7 µM | Potency [19] 29.8 µM
inactive: outcome [1] | Potency [2] | outcome [3] | outcome [4] | outcome [5] | outcome [7] | Potency [20] | Potency [8] | Potency [18] | Potency [12] | Potency [16]

Nc1ncnc2c1ncn2[C@H]1CC[C@@H](CO)O1
inactive: outcome [1] | Potency [2] | outcome [3] | outcome [4] | outcome [5] | Potency [6] | outcome [7] | Potency [9] | Potency [11] | Potency [12] | Potency [16]
active: Potency [10] 26.6 µM | Potency [19] 23.7 µM

O=C(O)c1cccc(-c2noc(-c3ccccc3F)n2)c1
inactive: outcome [1] | Potency [2] | outcome [3] | outcome [4] | outcome [5] | outcome [7] | Potency [20] | Potency [8] | Potency [18] | Potency [9] | Potency [10] | Potency [11] | Potency [19] | Potency [12]

COC(=O)CS
inactive: outcome [1] | Potency [2] | outcome [3] | outcome [4] | outcome [5] | Potency [6] | outcome [7] | Potency [9] | Potency [16]

O=Cc1c2ccccc2c(Cl)c2ccccc12
inactive: outcome [1] | Potency [2] | outcome [3] | outcome [4] | outcome [5] | outcome [7] | Potency [20] | Potency [8] | Potency [18] | Potency [9] | Potency [11] | Potency [12] | Potency [16]

O=C1c2ccccc2C(=O)C1c1ccc(Br)cc1
inactive: outcome [1] | Potency [2] | outcome [3] | outcome [4] | outcome [5] | Potency [6] | outcome [7] | Potency [9] | Potency [10] | Potency [12] | Potency [13] | outcome [15] | Potency [16] | Potency [17]

C[C@@H](O)[C@H]1C(=O)N2C(C(=O)O)=C([C@H]3CCCO3)S[C@H]12
inactive: outcome [1] | Potency [2] | outcome [3] | outcome [4] | outcome [5] | outcome [7] | Potency [20] | Potency [9] | Potency [11] | Potency [19] | Potency [12] | Potency [13] | outcome [14] | outcome [15] | Potency [16] | Potency [17]

c1cc(N(CC2CO2)CC2CO2)ccc1Cc1ccc(N(CC2CO2)CC2CO2)cc1 (configuration not stated)
active: Potency [10] 3.44 µM | Potency [11] 0.0611 µM | Potency [19] 1.93 µM | Potency [12] 54.9 µM | Potency [17] 27.3 µM
inactive: outcome [1] | Potency [2] | outcome [3] | outcome [4] | outcome [5] | Potency [6] | outcome [7] | outcome [15] | Potency [16]

CN(C(=O)CN(CCO)CC(=O)N(C)C(C)(C)Cc1ccccc1)C(C)(C)Cc1ccccc1
inactive: fluorescence, % of fluorescein [1] 0.0843% [at 18.6 µM] | fluorescence, % of fluorescent control [2] 0.0268% [at 18.6 µM] | activity change [3] -0.0126% [at 18.6 µM] | fluorescence, % of fluorescent control [4] 0% [at 18.6 µM] | fluorescence, % of Rose Bengal [5] 0.844% [at 18.6 µM] | fluorescence, % of fluorescein control [7] 0.0894% [at 18.6 µM] | fluorescence, % of fluorescent control [20] 0.0182% [at 18.6 µM] | Potency [8] | Potency [18] | Potency [9] | Potency [16]
